Growth inhibition data for 38 molecules are collected here from PubChem BioAssay (NCI).

Several values for one entry are separate records, joined by “and”; a condition that tells them apart may be missing. Equal values may be shown once. This is part of a sample that, as a whole, favours compounds with a hit. Of some 79,000 tested, about 15% had one in any assay. Unmarked numbers belong to inactive results. Activity calls are given as the source filed them. No stated cut-off is given here; in the data, active means growth inhibition above about 70%; inactive means the rest.

A short description of experiment [1]: NCI Yeast Anticancer Drug Screen. Data for the rad50 strain (AID 155).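 Further: 0% = growth of vehicle-only cultures of the same strain.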 The conditions noted are these: S. cerevisiae rad50 strain growth inhibition, hits give high values; at 50.0 µM unless noted. The essentials: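 Yeast carrying a defined DNA repair defect were exposed to test compounds, and growth was compared with vehicle-treated controls to give percent inhibition.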

Experiment [2] in a line: NCI Yeast Anticancer Drug Screen. Data for the mec2-1 strain (AID 157). Conditions: S. cerevisiae mec2-1 strain, hits give high values; at 50.0 µM unless noted. The essentials: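 Yeast mec2-1 mutant treated with compound. Readout: growth inhibition vs vehicle controls.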
Experiment [3] in a line: NCI Yeast Anticancer Drug Screen. Data for the sgs1 mgt1 strain (AID 161).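 Further: 0% = growth of cultures given vehicle only.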 The conditions noted are these: S. cerevisiae sgs1 mgt1 strain, hits give high values; at 50.0 µM unless noted. The essentials:
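Inhibition of yeast growth, normalised to vehicle-treated controls, is reported for a strain bearing genetic alterations in DNA damage repair.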

Experiment [4] can be described thus: NCI Yeast Anticancer Drug Screen. Data for the cln2 rad14 strain (AID 165).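 Further: 0% = growth equal to vehicle treated cultures.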 Conditions: S. cerevisiae cln2 rad14 strain, hits give high values; at 50.0 µM unless noted. The essentials: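 cln2 rad14 yeast strain; compound exposure; growth inhibition read vs vehicle controls.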
The nature of experiment [5]: NCI Yeast Anticancer Drug Screen. Data for the bub3 strain (AID 167). The conditions noted are these: S. cerevisiae bub3 mutant strain, hits give high values; at 50.0 µM unless noted. The essentials:
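Compounds were applied to a genetically altered yeast strain carrying a cell-cycle control defect. Growth inhibition was scored against vehicle-treated controls.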

Experiment [6] can be described thus: NCI Yeast Anticancer Drug Screen. Data for the mlh1 rad18 strain (AID 175). Conditions: S. cerevisiae mlh1 rad18 strain growth inhibition, hits give high values; at 50.0 µM unless noted. The gist of the method: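 Yeast w/ defined DNA-repair lesions; compound exposure; growth vs vehicle controls → % inhibition.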

As for `NC(=S)Cc1ccncc1`, the growth inhibition in experiment [1] is 12.8%; in experiment [2], 6.15%; in experiment [3], 3.45%; in experiment [4] it was 1.15%; in experiment [5], 5.55%; in experiment [6], 2.65%.

Regarding `COC(=O)/C(C#N)=N/O`, the growth inhibition in experiment [1] was 16.6%; in experiment [2], -39.1%; in experiment [3] it was -22.8%; in experiment [4], 8.4%; in experiment [5] it was -7.7%; in experiment [6] it was -21.6%.

In the case of `O=C(Oc1ccc(O)cc1)N(c1cccc2ccccc12)c1cccc2ccccc12`, the growth inhibition in experiment [1] was 38%; in experiment [2], 18.1%; in experiment [3], 40.6%; in experiment [4], 22.4%; in experiment [5], 66%; in experiment [6] it was 44.2%.

For `O=C(CC(=O)c1cc(Cl)ccc1O)c1ccc2ccccc2n1`, the growth inhibition in experiment [1] is -0.35%; in experiment [2], 13.2%; in experiment [3] it was 18.8%; in experiment [4], -21.8%; in experiment [5], -2.85%; in experiment [6], 22.4%.

Turning to `N#CNc1nc(N)c(-c2ccc(Cl)cc2)c(C(=O)Nc2nccs2)n1`, the growth inhibition in experiment [1] is -8.85%; in experiment [2], -10.9%; in experiment [3] it was 3.25%; in experiment [4] it was 1.5%; in experiment [5] it was -7.75%; in experiment [6], -12.6%.

Take `CC(NCCN1CCOCC1)c1ccc2ccccc2c1` (stereo not drawn): the growth inhibition in experiment [1] is 40.7%; in experiment [2], 15.4%; in experiment [3], 41.5%; in experiment [4], 23.9%; in experiment [5], 32.8%; in experiment [6], 42.6%.

On to `Clc1cc2cc3cccc[n+]3cc2cc1Cl`, for which the growth inhibition in experiment [1] was 54%; in experiment [2] it was 16.1%; in experiment [3] it was 26.2%; in experiment [4], -22.9%; in experiment [5], 14.6%; in experiment [6], 3.7%.

`COc1ccc(NC(C)=O)cc1`: the growth inhibition was 24.8% in experiment [1]; 3.2% in experiment [2]; 2.7% in experiment [3]; 13.8% in experiment [4]; 11.8% in experiment [5]; -11.1% in experiment [6].

Consider `Cc1cc(Cl)ccc1NC(=O)Oc1ccc(C#N)cc1`, for which the growth inhibition in experiment [1] was -13.8%; in experiment [2], -18.4%; in experiment [3], -25.2%; in experiment [4], -10.6%; in experiment [5] it was -17.1%; in experiment [6] it was -19.4%.

Take `CC(C)CC(Br)C(=O)NCC(=O)O` (stereo not drawn): the growth inhibition in experiment [1] was -25.1% and 5.2%; in experiment [2] it was -55.1% and -6.55%; in experiment [3], -27.9%; in experiment [4] it was 8.5%; in experiment [5], -24.1%; in experiment [6], -11% and -4.8%.

In the case of `NC1CC(c2ccccc2)NC(c2ccccc2)C1` (stereo not drawn), the growth inhibition in experiment [1] was 10.7%; in experiment [2] it was -2.9%; in experiment [3], -4.8%; in experiment [4] it was -8.5%; in experiment [5], -14.8%; in experiment [6], 16.2%.

For the molecule `C=C1N(c2cc3ccccc3o2)C(=O)OC12CCCCC2`, the growth inhibition in experiment [1] was -37.5%; in experiment [2] it was -2.2%; in experiment [3], -8%; in experiment [4], 8.8%; in experiment [5] it was -2.55%; in experiment [6] it was 18.9%.

In the case of `Cc1ccc([N+](=O)[O-])cc1NC(=O)/C(=N/NC(=S)NN)C1SC(=S)NC1=O` (stereo not drawn), the growth inhibition was 19.4% in experiment [1]; -12.1% in experiment [2]; 12.2% in experiment [3]; 20.9% in experiment [4]; -19.6% in experiment [5]; -8.75% in experiment [6].

`Cn1cc(C(=O)c2ccccc2)cc(C(=O)c2ccccc2)c1=O`: the growth inhibition is -3.05% in experiment [1]; -12.1% in experiment [2]; -6.05% in experiment [3]; 1.5% in experiment [4]; -15.2% in experiment [5]; -36.5% in experiment [6].

For `COC(=O)C1Cc2c([nH]c3ccccc23)C=N1` (stereo not drawn), the growth inhibition in experiment [1] is 65.3%; in experiment [2], 31.2%; in experiment [3], 55%; in experiment [4], 45.5%; in experiment [5], 14.8%; in experiment [6] it was 62.6%.

With `NNC(=O)Cc1ccc(Cl)c2ccccc12`, the growth inhibition in experiment [1] is 5.8%; in experiment [2], -17.9%; in experiment [3], 3.6%; in experiment [4], -75.9%; in experiment [5] it was -5.2%; in experiment [6], 8.85%.

As to `C=CCSC(=S)Nc1nc2ccc([N+](=O)[O-])cc2s1`, the growth inhibition in experiment [1] is -4.1%; in experiment [2], 8.9%; in experiment [3], 7.45%; in experiment [4] it was 7.8%; in experiment [5], -10.8%; in experiment [6], -5.9%.

As to `CC1CN=C(N(C(=O)Nc2ccccc2)C2CCCCC2)S1` (stereo not drawn), the growth inhibition is -43.1% in experiment [1]; -8.9% in experiment [2]; -60.1% in experiment [3]; 5.35% in experiment [4]; -4.3% in experiment [5]; -20% in experiment [6].

For `CC(=O)NNS(=O)(=O)c1ccccc1`, the growth inhibition in experiment [1] was 8.1%; in experiment [2], 28.6%; in experiment [3], 4.15%; in experiment [4], -1.15%; in experiment [5], -17.9%; in experiment [6], 16.8%.

With `CNC(=O)N(CCCC(NC(C)=O)C(=O)NCc1ccccc1)Cc1ccccc1` (stereo not drawn), the growth inhibition in experiment [1] is 16.1%; in experiment [2] it was 3.4%; in experiment [3], -7.95%; in experiment [4], 17.6%; in experiment [5], 8.5%; in experiment [6], 18.9%.

As for `CC12C=CC(=O)C(O)C1CC=CC2` (stereo not drawn), the growth inhibition in experiment [1] is 12.6%; in experiment [2], 14.3%; in experiment [3], 4.3%; in experiment [4], 6.05%; in experiment [5], 11.4%; in experiment [6], 8.95%.

Take `NC(N)=N/N=C(/CC1OC(=O)c2ccccc21)c1ccc2ccccc2c1` (stereo not drawn): the growth inhibition in experiment [1] was -3.2%; in experiment [2], -12.4%; in experiment [3], -2.65%; in experiment [4], 6.5%; in experiment [5], -16.1%; in experiment [6], -11.9%.

For the molecule `Oc1ccc(/C=C\c2cnccn2)cc1`, the growth inhibition in experiment [1] is 27.6%; in experiment [2], 7.3%; in experiment [3], 0.45%; in experiment [4], 5.55%; in experiment [5] it was 30.8%; in experiment [6], 7.6%.

Take `CCCCCCCCCCCCCCCCCCc1ccc(O)cc1O`: the growth inhibition is -2.05% in experiment [1]; -2.05% in experiment [2]; -15.9% in experiment [3]; 12.6% in experiment [4]; 1.75% in experiment [5]; -5.2% in experiment [6].

Consider `CC(Oc1ccccc1)C(=O)NC(=S)Nc1cccc2ccccc12` (stereo not drawn), for which the growth inhibition in experiment [1] is -10.2%; in experiment [2], -3.5%; in experiment [3] it was -3.35%; in experiment [4], -19.6%; in experiment [5], 20.9%; in experiment [6], 4.85%.

On to `CSc1ccc(C)cc1`, for which the growth inhibition is 30.6% in experiment [1]; -15.2% in experiment [2]; -24.5% in experiment [3]; -21.6% in experiment [4]; -9.35% in experiment [5]; 26.7% in experiment [6].

Take `c1ccc(Nc2ccccc2)cc1` (tested in a mixture with another compound): the growth inhibition is 3.1% in experiment [1]; 20.2% in experiment [2]; 1.95% in experiment [3]; 1.6% in experiment [4]; 38.7% in experiment [5]; 9.8% in experiment [6].

As to `CC(=O)c1sc2[n+](c1C)C(=O)/C(=C\c1ccccc1Cl)S2`, the growth inhibition was 15.7% in experiment [1]; -17.6% in experiment [2]; -1% in experiment [3]; 10.2% in experiment [4]; -7.75% in experiment [5]; -3% in experiment [6].

Regarding `O=c1[nH]c(=O)n(C2OC(CO)C(O)C2Br)cc1Br` (stereo not drawn), the growth inhibition is -2.25% in experiment [1]; -3.3% in experiment [2]; -6.8% in experiment [3]; -7.6% in experiment [4]; 0.65% in experiment [5]; 23.9% in experiment [6].

As for `COc1nc(NC2OC(CO)C(O)C(O)C2O)c(I)c(=O)[nH]1` (stereo not drawn), the growth inhibition in experiment [1] is 5.3%; in experiment [2] it was -3.4%; in experiment [3] it was 2%; in experiment [4], -6.25%; in experiment [5], -4.75%; in experiment [6], 21.8%.

With `NC(=O)c1cncn1C1OCC(O)C(O)C1O` (stereo not drawn), the growth inhibition in experiment [1] is 10.2%; in experiment [2] it was 6.4%; in experiment [3] it was 3.85%; in experiment [4], -6.8%; in experiment [5], 3.1%; in experiment [6] it was -20.2%.

Turning to `Cc1ccc(C(=O)CC(Sc2ccccc2N)c2c(Cl)cccc2Cl)c(C)c1` (stereo not drawn), the growth inhibition in experiment [1] was -7.4%; in experiment [2], -26.4%; in experiment [3] it was 3.8%; in experiment [4], -4.5%; in experiment [5] it was -11.1%; in experiment [6], -16.5%.

As to `CC(=O)/C=C/N1CCOCC1`, the growth inhibition in experiment [1] is 3.25%; in experiment [2], -9.55%; in experiment [3] it was -9.6%; in experiment [4], -16.9%; in experiment [5], 19.6%; in experiment [6], -5.65%.

With `COC(=O)[C@@H]1O[C@H]1c1ccccn1`, the growth inhibition in experiment [1] was 7.9%; in experiment [2], 1.1%; in experiment [3], -7.95%; in experiment [4], -5.75%; in experiment [5], 8.95%; in experiment [6] it was 0.1%.

On to `CCOC(=O)/C(=N/Nc1ccc(Cl)cc1)N1C(=S)C=C(C)NN(C)C1=S`, for which the growth inhibition is -6.35% in experiment [1]; -13.4% in experiment [2]; -22.1% in experiment [3]; -6.4% in experiment [4]; -4.8% in experiment [5]; 8.15% in experiment [6].

Consider `Cc1cccc(CO)c1NC(=O)NCCCl`, for which the growth inhibition in experiment [1] is -0.4%; in experiment [2] it was -12.2%; in experiment [3] it was -4.55%; in experiment [4], -32.2%; in experiment [5], -17.9%; in experiment [6], 3.25%.

As to `CC(C)(C)C1CCC2(CC1)CCN(CCCN1CCOCC1)CC2`, the growth inhibition in experiment [1] was 99% (active); in experiment [2], 98.4% (active); in experiment [3], 98.5% (active); in experiment [4] it was 97.3% (active); in experiment [5], 98.3% (active); in experiment [6], 97.8% (active).

Turning to `O=C(O)CCC1NC(/C(=C/c2ccccc2O)NC(=O)c2ccccc2)OC1=O` (stereo not drawn), the growth inhibition in experiment [1] is -0.75%; in experiment [2], -8.1%; in experiment [3], -14.1%; in experiment [4] it was -19.1%; in experiment [5], -8.25%; in experiment [6] it was -16.1%.
